Only some compounds are listed: those with a hit (about 9.4% of all), similar ones and a draw of the others.
HPGD inh: blocks human HPGD enzyme activity | P15428 | purified HPGD, NADH fluorescence kinetic, PGE2 substrate | Potency, µM, for inactives: top-dose activity change, negative = inhibition, hits mostly inhibitors | 4.3% of 150,000 active; active means well fitted inhibition curve with a large enough effect, not every such curve was filed as active; inconclusive means small, poorly fitted or top-dose-only effect, or another doubt; inactive means no such curve, though single readings can be large or run the other way; further: potency means the concentration at half of the fitted maximal effect; on the % scale 0 is the no-effect control and ±100 the full control effect
Target sequence (P15428 whole entry, looked up): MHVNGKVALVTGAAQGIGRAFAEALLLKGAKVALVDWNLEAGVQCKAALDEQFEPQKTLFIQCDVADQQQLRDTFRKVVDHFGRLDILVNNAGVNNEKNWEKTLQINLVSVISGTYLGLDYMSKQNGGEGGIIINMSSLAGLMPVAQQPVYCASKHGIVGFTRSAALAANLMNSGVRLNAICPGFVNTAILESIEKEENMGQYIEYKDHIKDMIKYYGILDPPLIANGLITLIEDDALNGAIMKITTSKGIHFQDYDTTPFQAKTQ
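NADH formation kinetics: reaction with 30 uM PGE2 and 1 mM NAD+ (final), 20 nM enzyme, Tris-HCl pH 8 with Tween 20, after 15 min compound preincubation at room temperature. Fluorescence change, last versus first of five reads.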
IMPase inh: cell-permeable inhibitors of inositol monophosphatase (IMPase) | P97697 | AID 901 | 120,000 tested, under 10 active | CHO-M1 cells, IP1 accumulation, HTRF TR-FRET ratio | inhibition (IP1 accumulation), % at 46.1 µM; active means well fitted curve in the direction sought with a large enough effect in the signal ratio, not every such curve was filed as active; inconclusive means small, poorly fitted or top-dose-only effect, or a change in a side signal; inactive means no such curve, though single readings can be large or run the other way; the % refers to the signal ratio;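 further: cells stimulated with carbachol in lithium chloride buffer; plate controls were DMSO basal wells for no effect and reference inhibitor wells for full effect; higher means more IMPase inhibition seen as more IP1 and lower FRET ratio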
Target sequence (P97697 whole entry, looked up): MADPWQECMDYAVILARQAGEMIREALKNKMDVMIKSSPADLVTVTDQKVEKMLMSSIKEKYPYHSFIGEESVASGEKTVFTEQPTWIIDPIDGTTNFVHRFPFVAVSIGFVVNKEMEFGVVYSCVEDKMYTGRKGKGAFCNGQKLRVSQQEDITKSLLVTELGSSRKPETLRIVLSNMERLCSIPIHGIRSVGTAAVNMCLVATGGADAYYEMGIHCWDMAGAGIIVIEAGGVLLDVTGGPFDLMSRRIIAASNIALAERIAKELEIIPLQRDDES
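CHO-M1 cells (CHO stably expressing M1 receptor), compound up to 46 uM final, stimulated with carbachol (50 uM as added) in buffer with 50mM LiCl, pH 7.4, 30 min at 37C. Cytosolic IP1 read by TR-FRET; AC50 from Hill fits.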
ALDH1A1 block: blocks purified human ALDH1A1 activity | Purified ALDH1A1, NADH fluorescence, propionaldehyde substrate | Potency, µM (doses to about 75.3 µM), without a hit: at the top dose activity, negative = inhibition, most hits filed as inhibitors | 7.3% of 220,000 active | AID 1030; active means well fitted inhibition curve with a large enough effect, not every such curve was filed as active; inconclusive means small, poorly fitted or top-dose-only effect, or another doubt; inactive means no such curve, though single readings can be large or run the other way;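 further: potency means the concentration at half of the fitted maximal effect; plate controls were no enzyme wells and a reference inhibitor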
HTT ATP protect: Huntington cell model cytoprotection by ATP luminescence | PC12 HTT-Q103 induced, cytoprotection, ATP luminescence, 40 h | Potency, µM (highest dose often 56.4 µM), for the others: cytoprotection (ATP increase), most hits filed as activators | 0.14% of 230,000 active | AID 1471; further: potency means the concentration at half of the fitted maximal effect; % of control where 0% means no effect; nearly all actives have a fitted effect of over 45% in size
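Rat PC12, Q103 Htt exon1-GFP fusion, ecdysone promoter; tebufenozide inducer 100 nM final; compound titration; qHTS, 1500 cells/well; ATPlite luminescent read.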
IMPase Li cell: membrane-permeable IMPase blocker, potentiated with lithium | CHO-M1 cells, IP1 TR-FRET (IP-One), carbachol + lithium | Potency, µM (top dose mostly 59.4 µM), inactives show at the top dose activity, negative = IMPase inhibition, actives largely listed as inhibitors | 0.35% of 210,000 active;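 further: IP1 builds up when IMPase is blocked and the TR-FRET signal falls; potency means the concentration at half of the fitted maximal effect; plate controls were basal vehicle for no effect and high inhibitor control for full effect; nearly all actives have a fitted effect of over 50% in size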
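Readout is a homogeneous TR-FRET IP1 immunoassay (Ex 320, Em 665 and 620), where raised cytosolic IP1 lowers signal. Cells were CHO-M1 treated 30 min at 37C with test compounds plus a little lithium; AC50 values came from Hill-equation fitting.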
HTT aggregate: mutant huntingtin aggregation inhibition | PC12 HttQ103-GFP aggregates, Acumen cytometry, 40 h | Potency, µM (top dose mostly 46.1 µM), without a hit: at the highest dose activity change, negative = inhibition, hits mostly inhibitors | 1.1% of 220,000 active; further: potency means the concentration at half of the fitted maximal effect; on the % scale 0 is the no-effect control and ±100 the full control effect; nearly all actives have a fitted effect of over 60% in size
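Using laser scanning cytometry, GFP-positive aggregates were counted after lysis of PC12 cells induced with 100 nM tebufenozide to express HTT exon 1 Q103–GFP. Compounds were tested in titration.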
* marks the source's active call; other numbers are inactive results; ? = inconclusive; · = not tested or not shown; [ ] = another dose, or the depositor's remark. Unless noted, the call rests on the fitted dose curve; in most records, active means well fitted curve in the direction sought with a large enough effect; inconclusive means small, poorly fitted or top-dose-only effect, or another doubt; inactive means no such curve, though single readings can be large; an effect the other way counts as inactive or inconclusive.

SMILES	HPGD inh	IMPase inh	ALDH1A1 block	HTT ATP protect	IMPase Li cell	HTT aggregate
Cc1nn(-c2ccccc2)c2sc(C(=O)Nc3cccc(Cl)c3)cc12	·	3	·	·	·	·
CON1C(=O)C(=O)N(OC)C(C)(C)C1(C)C	1%	·	20µM*	3%[10 µM]	0%	9%
C[C@@H]1/C=C\CC(=O)OC[C@H](C)C(=O)N2CCC[C@@H]2C(=O)OC1	·	·	0%[13.5 µM]	?	·	·
C/C(=N\Nc1nc2c(s1)CCCC2)c1ccc(Cl)cc1	-14%	10	28µM*	-15%	4%[38.3 µM]	-4%
COc1ccc(C(=O)CSc2nnc(-c3ccco3)n2C)cc1	-4%	7	?	-4%	4%[38.3 µM]	-1%
COc1cc2c(cc1OC)[C@@H]1CC(=O)[C@@H](CC(C)C)CN1CC2	?	·	?	-49%	5%	·
CC(C)Oc1cccc(C(=O)NC(=S)Nc2cccc(C(F)(F)F)c2)c1	-22%	0	18µM*	3%	9%[38.3 µM]	17%
O=C(CSc1nc2ccccc2o1)N1CCCC1	25µM*	6	-2%	-19%	-5%[38.3 µM]	13%
Cc1cc(C)c(NS(=O)(=O)c2ccc(NC(=O)c3cccs3)cc2)c(C)c1	-12%	·	3%	-11%[10 µM]	11%	13%
C=CCc1ccccc1OCC(O)CNC (configuration not stated)	-3%	3	22µM*	9%	6%[38.3 µM]	9%
Cc1cccc(OCCOCCn2c(-c3ccc(Cl)cc3)nc3ccccc3c2=O)c1C	·	1	·	·	·	·
CS(=O)(=O)N(Cc1ccco1)CC(O)Cn1cc(C=O)c2ccccc21 (configuration not stated)	-25%	-10	1.3µM*	12%	16%[38.3 µM]	1%[9.22 µM]
CCN(C(=S)Nc1cccnc1)c1ccccc1	·	·	6%	-34%	-6%	1%
Fc1ccc(Nc2ccnc(Nc3ccc(F)cc3)n2)cc1	-24%	·	7%	·	21%	-18%
CC(NC1CCCCC1)C(=O)NN=C(c1ccccc1)c1ccccc1 (configuration not stated)	·	·	3.5µM*	-9%[10 µM]	18%	-2%[9.22 µM]
Cc1ccc(S(=O)(=O)n2nc(-c3ccc(Cl)cc3)nc2NCc2ccc(F)cc2)cc1	·	4	·	·	·	·
CC(C)C(OC(=O)c1cccs1)C(=O)NCc1cccs1 (configuration not stated)	-28%	2	?	20%	25µM*	-7%
O=C(CSc1ncnc2c1oc1ccccc12)NCc1ccco1	8.9µM*	?	11µM*	-2%	11µM*	16%
COC(=O)c1ccc(N/C(C)=C/C(=O)c2ccc(C)o2)cc1	-16%	0	-2%	-7%	13%[38.3 µM]	4µM*
CC(C)C[C@H](N)C(=O)N[C@H](C(=O)N[C@H](C(=O)N[C@@H](Cc1ccc(O)cc1)C(=O)N1CCC[C@H]1C(=O)N[C@@H](Cc1c[nH]c2ccccc12)C(=O)N[C@H](C(=O)N[C@@H](CCC(N)=O)C(=O)N[C@@H](CCCN=C(N)N)C(=O)O)[C@@H](C)O)C(C)C)C(C)C	·	·	18%	-32%	-5%	·
OC(CNC1CCCC1)COCCOc1ccc(Br)cc1 (configuration not stated)	·	·	·	34%[10 µM]	·	14%[9.22 µM]
COc1ccc(/C=N/NC(=O)c2cccc(NC(=O)c3ccccc3Cl)c2)c(OC)c1	·	·	?	-29%	8%	-10%
CN(C)c1nc(C(=O)NN)nc(N(C)C)n1	-6%	7	13µM*	0%	23%[38.3 µM]	0%
COC(=O)CCCCCc1ccc(C(C)=O)s1	?	?	-1%	14%[10 µM]	10µM*	-4%
Cc1ccccc1C(=O)NC(=S)NCCc1ccccc1	-7%	·	11µM*	1%[10 µM]	6%	6%
SMILES	HPGD inh	IMPase inh	ALDH1A1 block	HTT ATP protect	IMPase Li cell	HTT aggregate
CCOc1ccccc1C(=O)NC1CC2CCCC(C1)N2Cc1nnnn1Cc1ccco1 (configuration not stated)	0%	10	1µM*	-31%	7%[38.3 µM]	-6%
S=C(NNc1ccc2ccccc2c1)NC1CCCCC1	-7%	10	-7%	4%[1.9 µM]	1%	15%
S=c1[nH]ncn1/N=C/c1ccccc1	-1%	3	0%	-24%	-1%[38.3 µM]	-18%
COc1ccccc1CNC(=O)C1CCN(S(=O)(=O)N2CCCCC2)CC1	-8%	-5	?	-10%[0.074 µM]	3%	-5%
CCN1CCc2c(sc(NC(=O)c3ccc(S(=O)(=O)N4CCOCC4)cc3)c2C(=O)OC)C1	-5%	-1	-12%	-7%[0.074 µM]	5%[38.3 µM]	-17%
Cc1ccc(S(=O)(=O)N(C)c2ccc(C(=O)N3CCCCC3)cc2)cc1	0.4µM*	2	-7%	9%	29%[38.3 µM]	-49%
COc1ccc(OC[C@@H](CO)OC)cc1	·	·	14%[13.5 µM]	18%[10 µM]	·	·
COCCNC(=S)Nc1ccc2[nH]c(=O)[nH]c2c1	·	·	25µM*	-15%	20%	22%
Cc1[nH]c2ccc(-c3nnc(SCC(=O)NCc4ccco4)n3Cc3ccccc3)cc2c1C	16µM*	7	32µM*	-26%	12%[38.3 µM]	-1%[9.22 µM]
CCc1ccc(-c2csc3[n+]2CCN3C(C)=O)cc1	14µM*	0	?	28%	26%[38.3 µM]	?
COC(=O)c1cc(C(=O)Nc2nnc(CC(C)(C)C)s2)cc([N+](=O)[O-])c1	16µM*	-2	25µM*	21%[10 µM]	-3%	-11%
O=C(CCN1C(=O)C2C3C=CC(C3)C2C1=O)N1CCN(c2cccc(Cl)c2)CC1 (configuration not stated)	-13%	-1	7.9µM*	-22%	23%[38.3 µM]	-7%
CCOC(=O)c1sc2nc(CSc3ccccc3)nc(N3CCC(C(N)=O)CC3)c2c1C	·	·	?	-12%	21%	-5%
Cc1ccccc1-n1cc[nH]c1=S	·	·	?	-17%	6%	2%
Cc1ccc2nc(-c3ccc(NC(=O)CCS(=O)(=O)c4ccccc4)cc3)sc2c1	?	-12	?	-11%[10 µM]	13µM*	-2%
CCC(=O)[C@@]1(O)C(=O)N2C(=C3C(=O)OCCC31)N(Cc1ccccc1)C(C)=C(C(=O)OC)C2c1ccccc1 (some centres not stated)	·	·	11%[13.5 µM]	-9%[10 µM]	·	·
CC(Cl)C(=O)NN=C(c1ccccc1)c1ccccc1 (configuration not stated)	·	·	1µM*	-38%[1.9 µM]	0%	9%[9.22 µM]
COCCn1c(C)cc(C(=O)COC(=O)c2ccc([N+](=O)[O-])o2)c1C	·	·	?	-33%	3%	19%
CCC1S/C(=N/C(=O)NC2CCCCC2)NC1=O (configuration not stated)	-14%	-7	-3%	-9%[1.9 µM]	1%	-5%
O=C(c1ccccc1)c1ncc(C(F)(F)F)cc1Cl	32µM*	-16	-6%	10%[10 µM]	14%[38.3 µM]	-15%
CCCOC(=O)c1ccc(NC(=O)CCOc2ccccc2)cc1	-18%	-1	14µM*	-28%	27%[38.3 µM]	-3%

Bioassay records (PubChem BioAssay)
